Several values for one entry are separate records, joined by “and”; a condition that tells them apart may be missing. Identical values can stand only once. Screen size: about 330,000 compounds; about 3,800 (1.2%) were called active. Rule as the data show it: active = inhibition above about 15%; inconclusive = no clear call, values can overlap the other calls; inactive = below that. The sample as a whole holds a higher share of actives than the screen did.
Each compound was assayed against NAD-dependent protein deacylase sirtuin-5, mitochondrial (Homo sapiens) (UniProt Q9NXA8) (assay: blockers of sirtuin-5 deacylase activity – biochemical, fluorescence imaging, single point, set 5, primary screen (AID 652115)). Conditions: Purified SirT5, succinyl-peptide AMC, trypsin-coupled fluorescence; at 15 µM; active compounds read high.
Sequence of NAD-dependent protein deacylase sirtuin-5, mitochondrial (Homo sapiens) (Q9NXA8 whole entry, looked up): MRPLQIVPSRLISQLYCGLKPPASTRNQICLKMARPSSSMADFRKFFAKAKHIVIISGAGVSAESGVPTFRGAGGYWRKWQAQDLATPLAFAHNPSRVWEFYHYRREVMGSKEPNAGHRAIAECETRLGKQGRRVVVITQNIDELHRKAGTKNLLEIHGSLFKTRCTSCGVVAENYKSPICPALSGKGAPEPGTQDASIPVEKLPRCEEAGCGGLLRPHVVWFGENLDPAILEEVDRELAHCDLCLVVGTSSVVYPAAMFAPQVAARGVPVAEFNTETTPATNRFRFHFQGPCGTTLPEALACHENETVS

Row | SMILES | inhibition
1 | C#CCOc1ccc(/C=C2/C(=O)NN(c3ccccc3)C2=O)cc1OC | 98.1% (active)
2 | COc1ccc(S(=O)(=O)Nc2ccc3c(c2)C(=O)N([C@@H](C)CO)C[C@H](C)[C@H](CN(C)S(=O)(=O)c2ccc(F)cc2)OCCCC[C@@H](C)O3)cc1 | 11.3% (inactive)
3 | C[C@H](O)C#Cc1ccc2c(c1)O[C@H](CN(C)Cc1ccccn1)[C@@H](C)CN([C@@H](C)CO)S2(=O)=O | 2.94% (inactive)
4 | CN1CCN(C(=O)C[C@H]2CC[C@@H](NC(=O)c3ccc4c(c3)OCO4)[C@H](CO)O2)CC1 | 1.96% (inactive)
5 | COCC(=O)N1[C@H](CO)[C@@H](c2ccccc2)C12CN(Cc1cc(F)ccc1F)C2 | 19% (active)
6 | CC(=O)N(C)C[C@H]1Oc2ncc(-c3cccc(F)c3)cc2C(=O)N([C@@H](C)CO)C[C@H]1C | 25.3% (active)
7 | CNC(=O)C[C@@H]1CC[C@@H]2[C@H](COc3ccc(NC(=O)Nc4ccccc4)cc3C(=O)N2C)O1 | 5.7% (inactive)
8 | Cc1ccccc1C(=O)OC1OC(=O)C(Cl)=C1Nc1ccccc1 (stereo not drawn) | -2.37% (inactive)
9 | C[C@@H]1CN([C@@H](C)CO)C(=O)Cc2cc(NC(=O)CCCN(C)C)ccc2O[C@@H]1CN(C)Cc1ccc(-c2ccccc2)cc1 | -0.666% (inactive)
10 | CCOc1cc(C)ccc1OCc1nnc(SCC(=O)Nc2cccc(C(=O)O)c2)n1-c1ccccc1 | 60.5% (active)
11 | CCCNC(=O)N1C[C@H](C)[C@@H](OC)CN(C)C(=O)c2ccc(NS(C)(=O)=O)cc2OC[C@@H]1C | -4.54% (inactive)
12 | C[C@@H]1CN([C@@H](C)CO)C(=O)c2cccc(NC(=O)Nc3ccc(F)cc3)c2O[C@H]1CN(C)Cc1ccc(-c2ccccc2)cc1 | -1.08% (inactive)
13 | COc1ccccc1-c1ccc([C@H]2[C@H](CO)N(C(=O)C3CC3)C23CN(C(C)=O)C3)cc1 | 2.52% (inactive)
14 | CCOC(=O)c1c(-c2ccccc2)oc2cc(Br)c(O)cc12 | 0.164% (inactive)
15 | CCOC(=O)Cc1ncccc1C(=O)Nc1ccc(OC)cc1 | 15.7% (active)
16 | C[C@H](CO)N1C[C@H](C)[C@@H](CN(C)S(=O)(=O)c2ccc(F)cc2)OCCCC[C@H](C)Oc2ccc(NC(=O)CCCN(C)C)cc2C1=O | -2.49% (inactive)
17 | C[C@@H]1CN([C@@H](C)CO)S(=O)(=O)c2ccc(C#CCN(C)C)cc2O[C@@H]1CN(C)S(=O)(=O)c1cccc(F)c1 | 2.43% (inactive)
18 | CCCNC(=O)N1[C@@H](C#N)[C@H](c2ccc(-c3ccc(C(=O)N(C)C)cc3)cc2)[C@@H]1CO | 4.75% (inactive)
19 | CN(C)C(=O)c1cccc(-c2ccc3n(c2=O)C[C@H]2N[C@@H]3[C@@H](C(=O)NC3CCC3)[C@@H]2CO)c1 | -48.3% (inactive)
20 | O=C(Cn1ncc2c3ccccc3n(Cc3ccccc3)c2c1=O)NCCCN1CCOCC1 | 0.065% (inactive)
21 | Cc1ccc(-c2csc(NC(=O)Cn3[nH]c(=O)c4ccccc4c3=O)n2)cc1 | 112% (active)
22 | CCCNC(=O)N1CC(=O)N2[C@H](CO)[C@H](c3ccc(C#Cc4cccc(OC)c4)cc3)[C@H]2C1 | -0.038% (inactive)
23 | CCNC(=O)C[C@H]1CC[C@@H]2[C@H](COC[C@H](O)CN2S(=O)(=O)c2ccc(Oc3ccccc3)cc2)O1 | -0.497% (inactive)

Row | SMILES | inhibition
24 | CCN(c1ccccc1)S(=O)(=O)c1ccc(OCC(=O)N2CCCC2)cc1 | -0.147% (inactive)
25 | CN(C)C(=O)C[C@@H]1CC[C@@H](NC(=O)NC2CCCC2)[C@@H](CO)O1 | 1.11% (inactive)
26 | C[C@H](CO)N1C[C@H](C)[C@H](CN(C)C(=O)c2ccccn2)Oc2ncc(-c3ccccc3F)cc2C1=O | 0.464% (inactive)
27 | CCC(=O)N(C)C[C@H]1Oc2cc(C#CCC(C)C)ccc2S(=O)(=O)N([C@H](C)CO)C[C@H]1C | 0.389% (inactive)
28 | COc1ccc(Cn2c(=S)[nH]c3cc(C(=O)N4CCCCC4)ccc3c2=O)cc1 | 16.6% (active)
29 | C[C@H](CO)N1C[C@H](C)[C@H](CN(C)Cc2cncnc2)Oc2cc(-c3ccccc3F)ccc2S1(=O)=O | -2.9% (inactive)
30 | COc1ccc(NC(=O)N(C)C[C@@H]2OCCCC[C@H](C)Oc3ccc(NS(=O)(=O)c4cccs4)cc3C(=O)N([C@@H](C)CO)C[C@@H]2C)cc1 | -0.093% (inactive)
31 | Cc1cc(N2C(=O)C(O)=C(C(=O)c3ccc(C)o3)C2c2ccc(OCc3ccccc3)cc2)no1 (stereo not drawn) | 19.4% (active)
32 | Cc1ccc(SCCC(=O)NCc2ccccn2)cc1 | -1.1% (inactive)
33 | COCC(=O)N1CC(=O)N2[C@H](CO)[C@@H](c3ccc(C#CC4CCCC4)cc3)[C@H]2C1 | 0.692% (inactive)
34 | O=C(C[C@H]1CC[C@@H]2[C@H](COC[C@H](O)CN2S(=O)(=O)c2ccc(Cl)cc2)O1)N[C@@H]1CCN(Cc2ccccc2)C1 | 0.669% (inactive)
35 | C[C@H](CO)N1C[C@H](C)[C@H](CN(C)Cc2ccc3c(c2)OCO3)OCCCC[C@H](C)Oc2ccc(NC(=O)c3ccccc3)cc2C1=O | 3.6% (inactive)
36 | C/C=C/c1ccc2c(c1)O[C@H](CN(C)Cc1ccccc1)[C@H](C)CN([C@@H](C)CO)S2(=O)=O | 3.6% (inactive)
37 | CN1C(=O)c2cc(NC(=O)C3CCOCC3)ccc2OC[C@@H]2O[C@H](CC(=O)NCc3ccccc3F)CC[C@H]21 | -13.7% (inactive)
38 | Cc1ccc(NC(=O)C2CC(=O)N(c3ccc4c(c3)OCCO4)C2)cc1S(=O)(=O)N1CCCCCC1 (stereo not drawn) | 15.7% (active)
39 | CCCN(C)C[C@H]1Oc2cc(-c3ccc(C)cc3)ccc2S(=O)(=O)N([C@H](C)CO)C[C@H]1C | 1.13% (inactive)
40 | CCCN1[C@@H]2c3ccc(C4=CCCC4)c(=O)n3C[C@@H]2[C@@H](CO)[C@@H]1C(=O)NCc1ccccn1 | -0.978% (inactive)
41 | OC[C@@H]1CN(Cc2cccs2)C[C@H](n2cnc3c(NC4CCCC4)ncnc32)O1 | 5.79% (inactive)
42 | C[C@@H]1CN([C@@H](C)CO)S(=O)(=O)c2ccc(C#CCC3CCCC3)cc2O[C@H]1CN(C)Cc1ccc(C(=O)O)cc1 | 17.1% (active)
43 | COc1ccc2c3c(n(C)c2c1)[C@H](CO)N(C(C)=O)CC31CCN(Cc2cccnc2)CC1 | -0.634% (inactive)
44 | C[C@H](CO)N1C[C@H](C)[C@H](CN(C)CC2CC2)Oc2cc(-c3ccc(F)cc3)ccc2S1(=O)=O | -4.28% (inactive)
45 | O=C(C[C@H]1C=C[C@H](NC(=O)Nc2ccccc2F)[C@@H](CO)O1)NCc1ccc(Cl)cc1 | -6.94% (inactive)
46 | C[C@H]1CN([C@@H](C)CO)C(=O)c2cc(NS(C)(=O)=O)ccc2O[C@H]1CN(C)C(=O)Nc1ccc(C(F)(F)F)cc1 | -4.07% (inactive)

Row | SMILES | inhibition
47 | COc1ccc2c3c([nH]c2c1)[C@H](CO)N(C(=O)c1ccccc1)CC31CN(C(=O)Nc2cccc(F)c2)C1 | 1.05% (inactive)
48 | COc1cccc(S(=O)(=O)N[C@H]2CC[C@@H](CCN)O[C@H]2CO)c1 | 0.762% (inactive)
49 | C=CCC[C@@H](Cc1ccc(F)cc1)C(=O)OC[C@@H](C)NC(=O)[C@H](CC=C)CC(=O)N(CCO)Cc1ccccc1 | -0.88% (inactive)
50 | COc1ccc(S(=O)(=O)Nc2ccc3c(c2)C(=O)N([C@H](C)CO)C[C@@H](C)[C@@H](CN(C)Cc2ccccc2)O3)cc1 | 3.29% (inactive)
51 | O=C([C@@H]1[C@@H](CO)[C@@H]2Cn3c(ccc(-c4ccccc4)c3=O)[C@H]1N2CCC(F)(F)F)N1CCCCC1 | -29.7% (inactive)
52 | CO[C@H]1CN(C)C(=O)c2ccc(NC(=O)Nc3c(C)noc3C)cc2OC[C@@H](C)NC[C@H]1C | -5.86% (inactive)
53 | Cc1ccc(NC(=O)Cn2c(C)csc2=O)cc1 | 4.07% (inactive)
54 | Oc1cccc2cc(-c3ccncc3)cnc12 | -0.877% (inactive)
55 | C[C@H](NC(=O)[C@H]1N[C@H]2c3ccc(-c4ccc(C(=O)N(C)C)cc4)c(=O)n3C[C@H]2[C@@H]1CO)c1ccccc1 | -55.5% (inactive)
56 | O=C(C[C@@H]1C[C@H]2c3cc(NS(=O)(=O)c4ccc(F)cc4)ccc3O[C@H]2[C@H](CO)O1)NCCc1ccccc1 | 1.01% (inactive)
57 | O=C(NCC[C@@H]1CC[C@@H](NS(=O)(=O)c2cccc(F)c2)[C@H](CO)O1)C1CC1 | -0.786% (inactive)
58 | C[C@H]1CN([C@@H](C)CO)S(=O)(=O)c2ccc(C3=CCCC3)cc2O[C@H]1CN(C)C(=O)Nc1ccc2c(c1)OCO2 | 16.2% (active)
59 | O=C(C[C@@H]1CC[C@H]2[C@@H](COC[C@@H](O)CN2Cc2nccs2)O1)NCc1ccc(-c2ccccc2)cc1 | 3.03% (inactive)
60 | CCCCNC(=O)C[C@@H]1C[C@@]2(C(=O)OCC)CCC=C2N(Cc2ccco2)C1=O | 4.42% (inactive)
61 | OC[C@H]1[C@H](c2ccc(-c3cccnc3)cc2)[C@H]2CN(Cc3ccccn3)CCCCN21 | 15.6% (active)
62 | COCc1cc(N2CCN(C(=O)OC(C)(C)C)C[C@@H]2C)ccc1N1CCN(Cc2ccccc2)[C@H](C)C1 | -1.86% (inactive)
63 | Cc1ccc(S(=O)(=O)N(C)C[C@H]2OCCCC[C@@H](C)Oc3ccc(NS(C)(=O)=O)cc3C(=O)N([C@H](C)CO)C[C@@H]2C)cc1 | -1.35% (inactive)
64 | COc1ccc(CN(C)C[C@H]2Oc3c(NS(=O)(=O)c4ccccc4)cccc3C(=O)N([C@H](C)CO)C[C@@H]2C)cc1 | 6.84% (inactive)
65 | CNC(=O)c1ccc2nc(NC(C)=O)sc2c1 | 17.4% (active)
66 | C[C@H]1CN([C@@H](C)CO)S(=O)(=O)c2ccc(-c3cccc(F)c3)cc2O[C@@H]1CN(C)C | -1.74% (inactive) and 0.129% (inactive) and -10.4% (inactive)
67 | COCC#Cc1cnc2c(c1)C(=O)N([C@H](C)CO)C[C@H](C)[C@H](CN(C)C(=O)Nc1ccccc1OC)O2 | 3.78% (inactive)
68 | CC(Oc1ccccc1F)C(=O)NN (stereo not drawn) | 5.06% (inactive)

Reference: PubChem BioAssay AID652115 (Broad Institute, 2013)
